Activity calls are given as the source filed them. Rule for the calls: active = hit-call score of the fitted dose curve at least 0.9, where 1 is the maximum; inactive = score below 0.9.

The AC50 is the concentration at which the activity in the assay is half-maximal.

A short description of this assay: CCTE_Deisenroth_5AR_NBTE_donor: CCTE's 5alpha-reductase NanoBRET Target Engagement Assay […], Deisenroth Lab (AID 2284319). Particulars: actives raise or lower the signal. As to the method: CCTE_Deisenroth_5AR NBTE (5alpha-reductase NanoBRET Target Engagement Assay) is a cell-based, single-readout assay that uses HEK293T, a human kidney cell line, with measurements taken at 5 hours after chemical dosing in a 384 well plate. This assay includes a primary and secondary screen as well as an autofluorscence screen.CCTE_Deisenroth_5AR NBTE_donor is one of four assay components measured from the CCTE_Deisenroth_5AR NBTE assay. It is designed to make measurements of donor luminescence, as detected by bioluminescence intensity emission signals using spectrometry technology.Data from the assay component CCTE_Deisenroth_5AR NBTE_donor was analyzed into 1 assay endpoint. This assay endpoint, CCTE_Deisenroth_5AR NBTE_donor, was analyzed with bidirectional fitting relative to DMSO as the negative control and baseline of activity. Using a type of inducible reporter, gain or loss-of-signal activity can be used to understand changes in the donor luminescence as related to 5alpha-reductase catalytic function. Furthermore, this assay endpoint can be referred to as a secondary readout, because this assay has produced multiple assay endpoints where this one serves an artifact detection function.
For transient expression of the SRD5A2-NanoLuc fusion protein, HEK293T cells are reverse transfected with pNLF1-C-SRD5A2 expression vector and incubated for 20 hours to facilitate fusion protein expression. For assay setup, 384-well non-binding surface (NBS) microplates are pre-dispensed with test chemical across an 8-point concentration series (10 nM - 29.9 uM) with two technical replicates per run. Cell suspensions are dispensed into the microplates and incubated with test chemical for a duration of three hours. Following pre-incubation with test chemical, the testosterone tracer is dispensed into each well and incubated an additional two hours. The total incubation period with test chemical is five hours, with testosterone tracer added the final two hours to reach target engagement equilibrium. For the NanoBRET endpoint measurements, a solution of Nano-Glo substrate and extracellular NanoLuc inhibitor solution is added to each test well and immediately scanned on a plate reader configured with multichromatic emission settings for donor luminescence ([…]) and acceptor fluorescence ([…]). DMSO solvent controls are included as baseline control. Plate-matched samples are run with mock tracer conditions or testosterone tracer to discriminate any potential non-specific substrate interference.
On the technique in general: In BRET a luciferase serves as donor, and the signal depends on an acceptor being close.
`CCN(CC)c1ccc(C(=C2C=CC(=[N+](CC)CC)C=C2)c2ccc(S(=O)(=O)O)cc2S(=O)(=O)[O-])cc1`: the compound was called inactive.
On to `CCCCCCCCCCCCCOS(=O)(=O)O`, for which the half-maximal activity concentration (AC50) is 50 µM (active).
`CCN(CC)c1ccc2c(-c3ccccc3C(=O)O)c3ccc(=[N+](CC)CC)cc-3oc2c1`: the call was inactive.
For the compound `CCCCCCCCCCCCCCCC(=O)OC[C@H](O)[C@H]1OC(=O)C(O)=C1O`, the call was inactive.
The same measure, in the same setting: the same measure for `CC(C)=CCC[C@](C)(O)[C@@H]1CC=C(C)CC1`: “inactive”; for `CCCCCCCCCCCCCC(=O)O`: “inactive”; for `CC1CC(OC(=O)c2ccccc2O)CC(C)(C)C1` (stereo not given): “inactive”.
In the case of `O=Nc1ccc(Nc2ccccc2)cc1`, the AC50 is 23.4 µM (active).
Regarding `CCCCCC(CO)CCC` (stereo not given), the outcome was inactive.
On the same count and under the same terms, to `BrC1CCC(Br)C(Br)CCC(Br)C(Br)CCC1Br` (stereo not given) belongs “inactive”.

Source of the values: PubChem BioAssay (EPA / NIEHS).
